GSIS activator: primary screen for activators of insulin secretion dependent on glucose, INS-1E cells, GLuc reporter luminescence; 370,000 compounds, 0.61% hits; AID 743287; INS-1E GLuc reporter insulin secretion, 2-3 h; activation, % at 16.6 µM;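 active = lowest replicate activation of at least 40%, so every replicate reaches that level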;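 note: 0% = median of neutral control wells and 100% = median of IBMX positive control wells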
PGC1a acetyl inh: PGC1a acetylation modulation, inhibitor mode; 350,000 compounds, 0.17% hits; U2OS PGC1a acetylation, AlphaScreen anti-acetyl-lysine; with virally co-expressed GCN5 acetyltransferase; inhibition, % at 15.6 µM;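 active = every replicate shows inhibition of at least 40%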;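 note: 0% = neutral control wells and 100% = positive control wells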
rRNA inh HTS: inhibits bacterial ribosomal RNA function over humanized ribosomes. E. coli WT GFP vs humanized-ribosome RFP mutants, fluorescence, 24 h; hits give low values; DMSO median 0, no signal -100. GFP signal change (wild-type ribosome), % (test concentration not listed). 350,000 compounds, 1.6% hits;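 active = significant combined selectivity score with lowered wild-type GFP, culture density cut under 30%, mutant RFP and density less affected; inactive = any of these conditions unmet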
DENV2 CPE rescue: protects cells from dengue virus 2 cytopathic effect. CPE inhibition, % at 9.99 µM. 350,000 compounds, 1.7% hits. AID 651640. DENV2-infected cells, cytopathic effect rescue, plate reader; in the data active = CPE inhibition above about 20%, passing the limit was not always enough; tested in BHK-21 cells;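 note: 0% = median of neutral control wells and 100% = median of positive control wells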
CaV13 ICDI inh: Disruptors of the CACNA1D IQ motif to Ca2+-dependent inactivation inhibitor domain association, primary screening, Förster resonance energy transfer in intact living …; 340,000 compounds, 0.098% hits; HEK cells, CFP/YFP FRET ICDI-IQ, plate reader, 10 min; percent FRET-ratio fall versus neutral wells; inhibition, % at 12.3 µM;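 active = mean replicate inhibition of at least 30% and at least 1% of replicates passing that level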;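 note: 0% = median of the neutral control wells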
ERAP1 inh: blocks human ERAP1 aminopeptidase activity; Q9NZ08; recombinant ERAP1, Leu-AMC fluorescence, 60 min; inhibition, % at 10.7 µM; 340,000 compounds, 0.15% hits;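 active = mean replicate inhibition of at least 30%, or all replicates individually reaching that 30% level; inactive = mean below 30% and not every replicate reaching it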;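 note: 0% = neutral control wells and 100% = L-leucinethiol positive control wells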
Starred values were filed as active, the others as inactive; ? = inconclusive; / = no result shown. Sampled rows, rich in hits. Any-hit rate of the full collection: about 3.2%.

SMILES	GSIS activator	PGC1a acetyl inh	rRNA inh HTS	DENV2 CPE rescue	CaV13 ICDI inh	ERAP1 inh
Cc1ccc(S(=O)(=O)N2CC[C@@H]3[C@@H](CO)Nc4ccc(C#Cc5ccccc5F)cc4[C@@H]32)cc1	7	-5	1	2	/	/
COCCNC(=O)/C(C#N)=C/c1ccc(N2CCOCC2)o1	-7	/	/	/	-5	/
COC(=O)CN(c1ccc(F)cc1)S(=O)(=O)c1ccccc1	/	-4	/	/	-4	/
CCOC(=O)c1c(C)[nH]c(C(=O)COC(=O)c2cnccn2)c1C	70*	9	2	?	-5	0
Nc1ccc(C(=O)Nc2ccc3nc(-c4ccncc4)[nH]c3c2)cc1	6	-14	-33*	-3	2	6
C[C@H]1CN([C@@H](C)CO)C(=O)Cc2cc(NC(=O)c3ccncc3)ccc2O[C@H]1CN(C)CC1CC1	16	-4	2	-8	/	-3
O=c1[nH]nc(-c2ccc(F)cc2)cc1Cc1cccs1	46*	/	-20*	-3	-5	1
Cc1ccc(-c2cc(C(=O)N/N=C/c3ccccc3O)n[nH]2)o1	-12	/	-57	1	-7	-6
O=C(C[C@@H]1CC[C@H](NC(=O)CC2CC2)[C@H](CO)O1)NCc1ccc(-c2ccccc2)cc1	10	0	-4	-2	/	-1
C[C@H](CO)N1C[C@H](C)[C@H](CN(C)C(=O)Nc2ccc(F)cc2)Oc2c(NC(=O)C3CC3)cccc2C1=O	-1	8	0	35*	/	0
CC(C)C#Cc1ccc([C@@H]2[C@H]3CN(CC4CC4)CCCCN3[C@H]2CO)cc1	-25	11	6	26*	/	1
Cc1cc(=O)n2[nH]cc(-c3ccccc3)c2n1	14	1	-7	-2	-5	-3
CC(=O)c1cnc2c(-c3ccccc3)c(C(F)(F)F)nn2c1C	/	/	/	-2	0	4
COc1ccc(S(=O)(=O)N2CCCCC2)cc1NC(=O)C1CCCC1	52*	6	4	6	-6	-2
C[C@@H]1CCCCO[C@@H](CN(C)Cc2ccccc2)[C@H](C)CN([C@H](C)CO)C(=O)c2cc(NC(=O)c3ccccc3)ccc2O1	-8	2	2	24*	/	/
CNC(=O)C[C@H]1CC[C@@H]2[C@@H](COc3ccc(NC(=O)Nc4cc(C)cc(C)c4)cc3C(=O)N2C)O1	-3	-9	-2	-4	/	1
C[C@@H]1CCCCO[C@H](CN(C)C(=O)Nc2cccc3ccccc23)[C@H](C)CN([C@@H](C)CO)C(=O)c2cc(NC(=O)Nc3cccc4ccccc34)ccc2O1	26	-3	3	-14	/	-3
COc1ccc(C(C)=O)cc1CSc1nnnn1-c1ccc(O)cc1	17	1	-48*	1	-2	/
C[C@@H]1CN([C@@H](C)CO)S(=O)(=O)c2ccc(/C=C/c3ccccc3)cc2O[C@H]1CN(C)C(=O)c1ccccc1	-8	-18	-6	-4	/	/
C=CCNC(=S)N/N=C/c1ccc(C)cc1C	-10	1	-17*	9	3	0
CCC(=O)N1[C@@H]2c3ccc(-c4cccc(F)c4)c(=O)n3C[C@@H]2[C@@H](CO)[C@@H]1C(=O)OC	7	2	4	76*	/	2
O=C(NCC[C@@H]1CC[C@H](NC(=O)C2CC2)[C@H](CO)O1)c1cc(Cl)cc(Cl)c1	13	-5	-3	1	/	2

Source: PubChem BioAssay
